High-throughput results: PubChem BioAssay, Broad Institute
Casp6 inh – caspase-6 (human) enzyme inhibition; inhibition, % at 12.5 µM; P55212; 0.53% of 350,000 active; purified caspase-6, Z-VEID-R110 cleavage fluorescence;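 active means mean inhibition across replicates at least about 35%, with every replicate also reaching that limit, limit read from the data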;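 further: 0% = median of neutral control wells and 100% = no fluorescence left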
FGF22 binding – FGF22 (human) thermal shift binding | AID 651658 | activity (Tm shift, normalised), % at 9.99 µM | 1.5% of 340,000 active | Q9HCT0 | recombinant FGF22 thermal shift, SYPRO orange fluorescence; percent of sucrose octasulfate shift, DMSO zero;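 active means mean Tm shift, scaled 0 neutral to 100 positive control, at about 1.3% or above, every replicate too, limit read from the data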
Target sequence (Q9HCT0 whole entry, looked up): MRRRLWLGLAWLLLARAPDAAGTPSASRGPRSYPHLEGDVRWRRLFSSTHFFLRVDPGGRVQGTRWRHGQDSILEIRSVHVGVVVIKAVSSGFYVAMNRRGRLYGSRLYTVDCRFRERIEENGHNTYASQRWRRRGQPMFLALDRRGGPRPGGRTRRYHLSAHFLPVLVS
ERAP1 inh – ERAP1 (human) enzyme inhibition; Q9NZ08; recombinant ERAP1, Leu-AMC fluorescence, 60 min; inhibition, % at 10.7 µM; 0.15% of 340,000 active;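 active means mean replicate inhibition of at least 30%, or all replicates individually reaching that 30% level; inactive means mean below 30% and not every replicate reaching it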;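 further: 0% = neutral control wells and 100% = L-leucinethiol positive control wells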
SIRT5 block – inhibitors of human sirtuin-5 desuccinylase. Purified SirT5, succinyl-peptide AMC, trypsin-coupled fluorescence. inhibition, % at 15 µM. 1.1% of 330,000 active. Q9NXA8. AID 652115; in the data active means inhibition above about 15%
Target sequence (Q9NXA8 whole entry, looked up): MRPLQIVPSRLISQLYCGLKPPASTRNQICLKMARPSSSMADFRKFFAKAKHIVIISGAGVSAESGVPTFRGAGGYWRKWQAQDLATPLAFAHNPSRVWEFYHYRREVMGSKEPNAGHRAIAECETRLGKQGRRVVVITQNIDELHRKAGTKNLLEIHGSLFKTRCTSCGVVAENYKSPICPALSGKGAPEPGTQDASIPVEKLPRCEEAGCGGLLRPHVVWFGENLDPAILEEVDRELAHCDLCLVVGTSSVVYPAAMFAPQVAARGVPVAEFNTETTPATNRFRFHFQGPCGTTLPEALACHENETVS
Active calls of the source: *; nt = no result shown; ! = not active in a repeat. Rows were chosen to be rich in hits. Some 3.1% of all compounds tested hit in one or more screens of this group.

SMILES	Casp6 inh	FGF22 binding	ERAP1 inh	SIRT5 block
Cc1nc(NC(=S)Nc2ccccc2)sc1C	-2	43*	0	-3
O=C(Nc1cccc(F)c1)N[C@H]1CC[C@@H](CCNS(=O)(=O)c2cccc(Cl)c2)O[C@@H]1CO	-8	0	-3	2
Cc1ccc(C23CC4CC(CC(C(=O)NC(C)C)(C4)C2)C3)cc1	1	0	1	-4
C[C@H](CO)N1C[C@H](C)[C@@H](CN(C)C(=O)Nc2cccc3ccccc23)Oc2ccc(NC(=O)Cc3ccccc3)cc2CC1=O	2	1.6*	0	-6
Cc1cccc(NC(=O)CNC(=O)CCc2nc3sc4c(c3c(=O)[nH]2)CCCC4)c1C	41*	0	4	1
O=C(NCC(F)(F)F)[C@@H]1[C@@H](CO)[C@@H]2Cn3c(cccc3=O)[C@H]1N2CC1CC1	0	0	2	2
C[C@@H]1CN([C@@H](C)CO)C(=O)c2c(c3ccccc3n2C)-c2ccccc2CO[C@H]1CN(C)S(=O)(=O)c1ccc([N+](=O)[O-])cc1	-4	1	3	-9
COc1cc(CNC2CCCC2)cc(Br)c1OCC(=O)Nc1ccccc1C	-3	0	-2	0
O=C(c1ccc(S(=O)(=O)NCc2ccco2)cc1)N1CCN(Cc2ccccc2)CC1	1	44*	-2	-5
Brc1ccccc1Cn1cnc2ccccc21	-2	0	3	1
COc1ccc(NC(=O)CNC(c2ccccc2)c2ccccc2)cc1Cl	-1	0	-3	-18
O=C(OCC(=O)N1CCCC1)c1cc(Br)ccc1Cl	-1	0	-4	18*
C[C@H](CO)N1C[C@H](C)[C@@H](CN(C)C(=O)Nc2ccc3c(c2)OCO3)Oc2c(NS(C)(=O)=O)cccc2C1=O	3	0	1	7
O=S(=O)(Nc1cc(S(=O)(=O)N2CCOCC2)ccc1N1CCOCC1)c1ccc2c(c1)OCCO2	3	44*	0	-10
O=C(NCC(=O)N(CC1CCCO1)C(C(=O)NC1CCCCC1)c1ccccc1)c1cccs1 (stereo not given)	-2	0	-8	-3
CCOc1ccc(S(=O)(=O)N2CCN=C2c2ccccc2)cc1	-1	0	-8	-6
CO[C@@H]1CN(C)C(=O)c2ccc(NC(=O)C3CC3)cc2OC[C@H](C)N(Cc2ccccc2)C[C@@H]1C	nt	1	-7	7
COC(=O)c1ccc(/C=C2/SC(=S)N(CCC(=O)NCCCN3CCOCC3)C2=O)cc1	-7	0	0	23*
CN(C)C(=O)C[C@@H]1CC[C@H]2[C@@H](COc3ccc(NC(=O)c4cnccn4)cc3C(=O)N2C)O1	2	0	-1	3
CCOC(=O)Cc1nnc(NC(=O)C(CC)Sc2nc(C)cc(=O)[nH]2)s1 (stereo not given)	43*	0	-1	5
C[C@H](CO)N1C[C@H](C)[C@@H](CN(C)S(C)(=O)=O)Oc2ccc(NC(=O)Nc3cccc4ccccc34)cc2C1=O	1	0	2	5
NC(N)=N/N=C/c1cccc([N+](=O)[O-])c1O	-2	43*	0	0
COc1ccc(C(=O)Nc2ccc3c(c2)C(=O)N(C)C[C@H](OC)[C@H](C)CN[C@@H](C)CO3)cc1	2	0	1	0
CC=Cc1ccc2n(c1=O)C[C@@H]1[C@@H](CO)[C@H](C(=O)NC3CCCC3)N(C(=O)C3CCC3)[C@H]21 (mixture of isomers)	-1	nt	1	-10
O=C(C[C@H]1CC[C@@H](NS(=O)(=O)c2ccccc2)[C@@H](CO)O1)NCc1ccncn1	1	0	0	21*
SMILES	Casp6 inh	FGF22 binding	ERAP1 inh	SIRT5 block
COc1ccc(S(=O)(=O)N(C)C[C@@H]2OCCCC[C@H](C)Oc3ccc(NC(=O)Nc4ccc(F)cc4)cc3C(=O)N([C@@H](C)CO)C[C@@H]2C)cc1	1	-1	1	3
COc1ccc(/C=N/NC(=O)c2ccccc2O)cc1CN1CCOCC1	42*	0	nt	2
Cc1ccc(S(=O)(=O)Oc2ccc(/C=N/N=C3/NC(=O)C(CC(=O)O)S3)cc2)cc1 (stereo not given)	8	0	10	28*
CCOC(=O)c1cc(-c2cc(OC)c(OC)c(OC)c2)nc2c1c(=O)[nH]c(=O)n2Cc1ccccc1	2	0	0	20*
O=C(O)CCCn1cc(NC(=O)COc2ccc([N+](=O)[O-])cc2)cn1	-1	43*	9	1
CCSC1=C(C#N)C(c2ccc(C)s2)CC(=O)N1 (stereo not given)	3	0	5	16*
O=C1CC(C(=O)Nc2cccc(F)c2)n2ncnc2N1 (stereo not given)	1	43*	-2	0
CCC(=O)Oc1ccc2c(c1)O/C(=C\c1ccco1)C2=O	59*	0	nt	-5
O=C(N/N=C\c1ccc([N+](=O)[O-])o1)c1cncc(Br)c1	39*	0	nt	21*
Cc1cc(C)n2nc(C(=O)OCC(=O)c3ccccc3)nc2n1	-6	0	1	nt
O=C(O)c1cccc(S(=O)(=O)NNc2ccccc2C(F)(F)F)c1	40*	0	-1	-25
CCN(C[C@H]1N[C@@](Cc2ccccc2)(C(=O)OC)[C@H]2C(=O)N(C)C(=O)[C@@H]12)C(=O)c1ccc(C(C)(C)C)cc1	nt	0	-2	2
Cc1ccc(S(=O)(=O)N(C)C[C@@H]2OCCCC[C@@H](C)Oc3ccc(NS(=O)(=O)c4ccc(F)cc4)cc3C(=O)N([C@H](C)CO)C[C@@H]2C)cc1	2	0	3	4
COc1ccc(NC(=O)Nc2ccc3c(c2)C(=O)N([C@H](C)CO)C[C@@H](C)[C@H](CN(C)C(=O)NC2CCCCC2)OCCCC[C@H](C)O3)cc1	0	15*	-1	11
CCCNC(=O)C[C@H]1CC[C@@H]2[C@H](COc3ccc(NS(=O)(=O)c4ccccc4C)cc3C(=O)N2C)O1	-2	0	-3	-5
C[C@H](CO)N1C[C@H](C)[C@@H](CN(C)C(=O)Nc2ccc3c(c2)OCO3)Oc2c(NC(=O)C3CC3)cccc2C1=O	1	0	0	22*!
CC=Cc1ccc2n(c1=O)C[C@@H]1[C@@H](CO)[C@H](C(=O)NCc3ccc(F)cc3)[C@H]2N1CCC (mixture of isomers)	0	0	2	0
CCCn1c(C)cc(C(=O)COc2ccc(-c3nnco3)cc2)c1C	-1	43*	1	-4
CCC(=O)NC(NC(=S)Nc1ccccc1Br)C(Cl)(Cl)Cl (stereo not given)	59*	0	7	-5
COc1ccccc1C(=O)n1nc(-c2cccnc2)nc1NCc1ccccc1	4	0	nt	4
CC(=O)N1[C@H](C(=O)NC2CCCCC2)[C@@H](CO)[C@@H]2Cn3c(cccc3=O)[C@@H]21	-3	0	0	-3
Cc1ccc(-c2cnc3c(c2)C(=O)N([C@@H](C)CO)C[C@@H](C)[C@@H](CN(C)CC2CC2)O3)cc1	-2	nt	-2	16*
COc1cccc(S(=O)(=O)N(C)C[C@H]2Oc3cc(C4=CCCC4)ccc3S(=O)(=O)N([C@H](C)CO)C[C@H]2C)c1	2	0	3	21*
COCC(=O)N(C)C[C@H]1Oc2ncc(C#CC3(O)CCCC3)cc2C(=O)N([C@@H](C)CO)C[C@H]1C	-1	0	-1	-2
CCN(CC)CCC(=O)Nc1cccc2c1C(=O)c1ccccc1C2=O	2	0	-1	-2
C[C@H](CO)N1C[C@H](C)[C@H](CN(C)Cc2ccncc2)Oc2c(NC(=O)Nc3cccc4ccccc34)cccc2C1=O	2	-1	-3	6
COc1cc(/C=C2\C(=N)N3N=C(C)SC3=NC2=O)cc(OC)c1OCCOc1ccccc1C	1	0	1	2
